# Results as given in PubChem BioAssay (NCI).
# Compounds without any hit were thinned out: in the full panel of roughly 83,000, 20% have a hit.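 Compound tested at a single concentration for 48 hours in 96-well plates; a percent growth value below 10 was scored as active.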 Calls of active or inactive are those of the source.
# Tested on: MCF7 breast
# Test: NCI-60 one-dose screen, 48 h (100 = growth as untreated, 0 = no growth, -100 = all killed)
# Conditions: 10 µM unless noted
row,Compound,growth
1,CCn1cc(C(=O)N/N=C/c2cccs2)c(=O)c2cc(F)c(N3CCNC(C)C3)c(F)c21 (configuration not stated),-77.4% (active)
2,CC1=C(CCC(C)N(C)Cc2ccc(OCCCN3CCCC3)cc2)C(C)(C)CCC1 (configuration not stated),-33.3% (active)
3,COP(=O)(OC)C(C)(C)CC(=O)CC(C#N)(C#N)C(C#N)C#N,92.1% (inactive)
4,CCCCC[C@@H]1Cc2cc(O)c(C(=O)O)c3c2[C@H](C[C@]2(OC[C@@H](CC(=O)[C@@](C)(CC)C(=O)OC)[C@@H]2C)O3)O1,99.3% (inactive)
5,Nc1ncnc2c1N=C(c1ccc(Cl)cc1)CC(c1ccc3c(c1)OCO3)N2 (configuration not stated),81.2% (inactive)
6,O=[N+]([O-])/C(=C/C=C/c1ccccc1)c1ccccc1,23.5% (inactive)
7,Fc1ccc(-c2nn(-c3ccccc3)cc2-c2nc3ccccc3o2)cc1,50.9% (inactive)
8,COc1cc(/C=C/C(=O)c2cccc(Nc3nc(Nc4ccccc4)nc(Nc4ccccc4)n3)c2)cc(OC)c1OC,22.9% (inactive)
9,C#CCOc1cccc(Nc2ncnc3c(NC(=O)C=C)cccc23)c1,16.4% (inactive)
10,CNc1nc(S(=O)c2ccc(C#N)cc2)nc2ccccc12 (configuration not stated),72.1% (inactive)
11,CC(=O)N(N=Nc1ccccc1)c1cccc2ccccc12,76.8% (inactive)
12,O=C(/C=C/c1cn(-c2ccccc2)nc1-c1ccc([N+](=O)[O-])cc1)c1ccc(Cl)cc1,25.4% (inactive)
13,COc1cc(-c2csc(NC(=O)c3cc(-n4cnc(C)c4)cc(C(F)(F)F)c3)n2)cc(OC)c1OC,61.8% (inactive)
14,COc1ccc(-c2nc3c(c(-c4ccccc4)nn3-c3ccccc3)c(-c3ccc(N4CCOCC4)cc3)c2C#N)cc1,84.6% (inactive)
15,CSc1nc2sc3c(c2c(=O)n1-c1ccc([N+](=O)[O-])cc1)CCCCC3,86.2% (inactive)

# Tested on: HCT-116 colon
# Test: as above
# Conditions: 10 µM unless noted
row,Compound,growth
1,CS(=O)(=O)Nc1cc(-c2ccc3ncnc(Nc4c(Cl)ccc5c4OCO5)c3c2)cnc1Cl,-22.6% (active)
2,O=C(Nc1cc(Cl)ccc1O)c1ccc(Nc2ccnc(C(F)(F)F)c2)cc1,16% (inactive)
3,Cc1cccc(N2CCN(CC(O)COc3ccc(Cl)cc3)CC2)c1 (configuration not stated),89.9% (inactive)
4,OCCOCCN(Cc1ccccn1)Cc1cc(I)cc(I)c1O,73.4% (inactive)
5,COc1ccc(C2c3sc4c(F)cccc4c3Oc3nc[nH]c(=O)c32)cc1 (configuration not stated),79.9% (inactive)
6,N#Cc1cccc(F)c1,106% (inactive)
7,C=C(C)[C@@H]1CC[C@]2(C(=O)NCC#CCN3CCN(C)CC3)CC[C@]3(C)[C@H](CC[C@@H]4[C@@](C)(CCC#N)[C@H](C(=C)C)CC[C@]43C)[C@@H]12,26.4% (inactive)
8,O=C(O)c1[nH]c(=O)[nH]c(=O)c1[N+](=O)[O-],100% (inactive)
9,O=c1c2cc(-c3ccccc3)sc2nc2sc(-c3ccccc3)nn12,102% (inactive)
10,CCOC(=O)c1c(C)nc2c(c1N)CC(=O)N2Cc1cc(F)cc(Cl)c1,79.9% (inactive)
11,COc1ccc(C(=S)N2CCN(c3ccccc3Cl)CC2)cc1OC,87.1% (inactive)
12,C#Cc1cccc(Nc2ncnc3ccc(-c4cnc(N)nc4)cc23)c1,47.9% (inactive)
13,Cc1ccc(/C=C2\CN(C(=O)OC(C)(C)C)C/C(=C\c3ccc(C)cc3)C2=O)cc1,-44.4% (active)
14,COC(=O)/C(CCC=C(C)C)=C1\[C@@H](OC(C)=O)C[C@@]2(C)[C@H]1C[C@@H](O)[C@H]1[C@@]3(C)CC[C@H](NCCN)[C@@H](C)[C@@H]3CC[C@@]12C,36.8% (inactive)
15,Cc1cc(Cl)ccc1Nc1nc(C(F)(F)F)ccc1C(=O)N/N=C/c1ccc([N+](=O)[O-])cc1,6.32% (active)
16,CCOC(=O)c1cc(C(=O)c2cc(OC)c(OC)c(OC)c2)n2ccc(-c3ccncc3)cc12,76.3% (inactive)
17,C[C@@H]1CCC[C@H]1CC(N)C(=O)O (some centres not stated),95.7% (inactive)
18,Cc1ccc(Cc2cnc(NC(=O)c3cc(Br)cs3)s2)cc1,32.9% (inactive)
19,O=C1C(Cl)=C(Oc2ccccc2)C(=O)c2ccccc21,29.3% (inactive)
20,CC/C(=C(/c1ccc(Cl)cc1)c1ccc(OCCN2CCCC2)cc1)c1ccc(OC)cc1,65.9% (inactive)
21,N=C(N)c1ccc(-c2ccc(-c3cc(Cl)cc(Cl)c3)o2)o1,-69.4% (active)
22,COc1cc(-n2cc(-c3cc(O)c(C/C=C(\C)CCC=C(C)C)c(O)c3)nn2)cc2c1O[C@]1(C)CC[C@@H](O)C(C)(C)[C@H]1C2,8.36% (active)
